Results on 86 molecules are retold here after publication PMC4336329 (PLoS ONE, 2015).

Screen size: about 310,000 compounds; about 14,000 (4.5%) showed an effect of 50% or more. The effect is printed as a negative number. This is one part of a sample in which strong results are shown more often than they occur.
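Further: peak tail current of the secondary pulse compared with the same well before compound.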

The target of the experiment is human ether-à-go-go-related gene (hERG) potassium channel (human, UniProt Q12809). Kind of experiment: primary screen, population patch clamp on CHO cells stably expressing hERG; higher = less effect of the substance.
human ether-à-go-go-related gene (hERG) potassium channel, sequence (Q12809 whole entry, looked up): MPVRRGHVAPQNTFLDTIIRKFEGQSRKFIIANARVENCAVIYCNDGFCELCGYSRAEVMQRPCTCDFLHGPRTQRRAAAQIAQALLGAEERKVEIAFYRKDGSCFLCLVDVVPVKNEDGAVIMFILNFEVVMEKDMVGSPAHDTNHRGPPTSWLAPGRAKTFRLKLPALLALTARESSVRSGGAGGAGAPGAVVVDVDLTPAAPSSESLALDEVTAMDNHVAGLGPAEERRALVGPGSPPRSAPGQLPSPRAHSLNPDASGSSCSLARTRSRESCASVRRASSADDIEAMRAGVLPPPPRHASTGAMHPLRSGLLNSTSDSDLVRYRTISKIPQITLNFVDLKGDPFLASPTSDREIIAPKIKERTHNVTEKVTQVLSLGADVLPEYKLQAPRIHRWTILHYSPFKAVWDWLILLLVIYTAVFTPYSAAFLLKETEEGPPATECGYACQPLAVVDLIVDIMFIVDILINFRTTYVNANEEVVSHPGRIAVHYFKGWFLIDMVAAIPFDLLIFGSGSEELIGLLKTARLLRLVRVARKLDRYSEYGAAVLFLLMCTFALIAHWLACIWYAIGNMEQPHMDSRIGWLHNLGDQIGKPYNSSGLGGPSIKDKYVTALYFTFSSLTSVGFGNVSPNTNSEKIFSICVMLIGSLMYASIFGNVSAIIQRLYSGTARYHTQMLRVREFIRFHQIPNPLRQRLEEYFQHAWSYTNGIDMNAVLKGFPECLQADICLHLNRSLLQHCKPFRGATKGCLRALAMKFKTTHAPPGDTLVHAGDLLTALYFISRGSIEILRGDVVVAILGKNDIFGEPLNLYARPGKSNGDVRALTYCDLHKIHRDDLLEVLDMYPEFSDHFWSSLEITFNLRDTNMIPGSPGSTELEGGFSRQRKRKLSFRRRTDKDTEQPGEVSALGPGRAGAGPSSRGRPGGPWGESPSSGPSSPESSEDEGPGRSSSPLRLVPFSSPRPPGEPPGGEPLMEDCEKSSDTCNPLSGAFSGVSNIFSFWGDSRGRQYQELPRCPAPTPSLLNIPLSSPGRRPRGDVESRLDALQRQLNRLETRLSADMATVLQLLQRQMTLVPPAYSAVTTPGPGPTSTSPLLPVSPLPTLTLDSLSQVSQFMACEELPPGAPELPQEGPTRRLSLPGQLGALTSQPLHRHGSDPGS
Take `C=CCn1c(SCc2cccc(C#N)c2)nnc1-c1ccccc1O`: the “hERG current change (%, negative = inhibition) at 10uM” value is -30.4%.
Turning to `O=C(c1ccc(Cl)c(S(=O)(=O)N2CCCCCC2)c1)N1CCN(c2ccc(O)cc2)CC1`, the “hERG current change (%, negative = inhibition) at 10uM” value is on record as -50.4%.
`COc1ccc([N+](=O)[O-])cc1N(CC(=O)O)S(C)(=O)=O`: the “hERG current change (%, negative = inhibition) at 10uM” value was 13.7%.
Under `CC(=O)c1ccc(OCC(O)CN2CCN(c3ccc(F)cc3)CC2)cc1.Cl` (centres unmarked) stands -67.4%; under `CCC(=O)c1ccc(OCC(=O)NCC2COc3ccccc3O2)cc1` (centres unmarked), -25.5%.
With `CCS(=O)(=O)Nc1ccc(Cc2ccc(NS(=O)(=O)CC)cc2)cc1`, the “hERG current change (%, negative = inhibition) at 10uM” value is -7.91%.
Under `Cc1ncc(CO)c2cc(C(N)=O)c(=Nc3ccccc3)oc12` stands -27.7%; under `CC(=O)Nc1ccc(S(=O)(=O)NNC(=O)c2cccc(Br)c2)cc1`, 15.9%.
The same measure for `Br.O=C(CSc1nc2ccccc2c(=O)n1-c1ccccc1)c1cccc([N+](=O)[O-])c1`: -7.38%; for `COc1ccccc1NC(=O)c1cc(OC)c(OC)cc1[N+](=O)[O-]`: 4.44%; for `CCCCCn1c(=O)[nH]c2cc(C(=O)N3CCN(C(=O)OCC)CC3)ccc2c1=O`: -9.61%.
On to `O=C(CCN1C(=O)[C@@H]2Cc3ccccc3CN2C1=O)NCc1ccccc1`, for which the “hERG current change (%, negative = inhibition) at 10uM” value is listed as -12%.
Under `COc1ccc(C2C=C(c3ccccc3)Nc3ncnn32)cc1` (centres unmarked) stands -57.4%.
As for `CC(OC(=O)CCc1nc2ccccc2c(=O)[nH]1)C(=O)c1ccc(C(C)(C)C)cc1` (centres unmarked), the “hERG current change (%, negative = inhibition) at 10uM” value turned out to be -12.3%.
In the case of `CCOc1ccccc1NC(=O)N1CCC(c2nc3ccccc3[nH]2)CC1`, the “hERG current change (%, negative = inhibition) at 10uM” value is recorded as -23.6%.
Under `Cl.O=C(CN1CCCCC1)c1ccc(F)cc1` stands 1.94%; under `CCOC(=O)N1CCN(C(=O)c2cc3c(-c4cccc(OC)c4)nn(C)c3s2)CC1`, -35.6%.
Take `COc1ccc(C2CC(=O)C(C=NCCN3CCN(C(=S)Nc4ccccc4)CC3)=C(O)C2)cc1OC` (centres unmarked): the “hERG current change (%, negative = inhibition) at 10uM” value is -20.1%.
With `CCOc1ccc(C(=O)OCCN(C)C)cc1.Cl`, the “hERG current change (%, negative = inhibition) at 10uM” value stood at -10.3%.
The same measure for `CCOC(=O)c1c(NC(=O)COC(=O)CCOc2ccc(OCC)cc2)sc(C(=O)N(C)C)c1C`: -8.87%.
The same measure for `Cc1nc(N2CCN(S(=O)(=O)c3ccc(F)cc3)CC2)c2c(-c3cccs3)csc2n1`: 11.6%.
Under `CCC(=O)c1ccc(OCC(O)CNC(C)c2ccccc2)cc1` (centres unmarked) stands -14.7%; under `Cc1ccc(C(=O)N/C(=C\c2ccc(-c3ccccc3[N+](=O)[O-])o2)C(=O)NCCCN(C)C)cc1`, -74.5%.
For the molecule `COc1ccccc1C(=O)Nc1ccccc1N1CCN(C(=O)c2ccc(Cl)cc2)CC1`, the “hERG current change (%, negative = inhibition) at 10uM” value is -82.1%.
Under `CCOC(=O)C1(Cc2ccccc2)CCN(Cc2cccc3nccnc23)CC1` stands -59.9%; under `NC(=O)C1CCN(C(=O)COc2ccc3ccccc3c2)CC1`, 18.2%.
Under `COc1ccc(N(C(=O)c2ccco2)C(C(=O)NC2CCCC2)c2ccncc2)cc1OC` (centres unmarked) stands 5.24%.
With `CCOc1ccccc1CN1CCC(CO)(CCOc2ccccc2)CC1`, the “hERG current change (%, negative = inhibition) at 10uM” value is recorded as -80.2%.
`O=C(CN1C(=O)NC2(CCCc3ccccc32)C1=O)N1CCc2ccccc2C1` (centres unmarked): the “hERG current change (%, negative = inhibition) at 10uM” value was determined as -17.3%.
Under `CS(=O)(=O)N(CC(=O)NCc1cccnc1)C1CCCCC1` stands 5.98%; under `Cc1cc2oc(=O)cc(CN3CCN(Cc4ccccc4)CC3)c2cc1Cl`, -22.8%.
The same measure for `O=C(CCNC(=O)c1ccc(Cl)cc1)Nc1cccc(S(=O)(=O)N2CCCCCC2)c1`: -57.3%; for `Cc1cccc(C(=O)N2CCN(CCNC(=O)C(=O)Nc3ccc(F)cc3)CC2)c1`: -38.8%.
Under `O=C(CN1CCN(C(=O)c2ccco2)CC1)Nc1cc(Cl)ccc1Cl` stands -60.1%; under `O=C(Cc1cccc(F)c1)N1CCCC(CO)(Cc2ccc(F)cc2F)C1` (centres unmarked), -9.84%.
As to `Nc1nnc(SCC(=O)Nc2ccc(Cl)c(C(=O)O)c2)s1`, the “hERG current change (%, negative = inhibition) at 10uM” value is recorded as 19.8%.
The same measure for `Cc1sc2ncnc(N3CCC(C(=O)NNC(=O)COc4cccc(C(F)(F)F)c4)CC3)c2c1C`: -40%.
The same measure for `COc1ccc(Nc2ncnc3ccc(C)cc23)cc1`: -3.17%; for `CCOC(=O)Nc1ccc(C)cc1NC(=O)OCC`: 11.7%.
For the molecule `O=[N+]([O-])c1ccc(Cl)c(/C=N/N2CCN(Cc3ccccc3)CC2)c1`, the “hERG current change (%, negative = inhibition) at 10uM” value is listed as -1.74%.
The same measure for `Cc1cccnc1NC1=NCC(C)S1` (centres unmarked): 3.1%.
The same measure for `O=C(NNc1ccc([N+](=O)[O-])cc1)C12CC3CC(CC(C3)C1)C2`: 19.5%; for `Cc1ccc2oc(C(=O)NCC(c3ccco3)N(C)C)c(C)c2c1` (centres unmarked): -8.52%; for `CCc1cc(=O)oc2cc(C)cc(OCC(=O)N3CCC(C(=O)NC(C)C)(c4ccccc4)CC3)c12`: -43.6%.
Under `CCOC(=O)C1CCN(CCCSc2ccccc2)CC1.Cl` stands -62.4%.
Take `Cc1ccc(/C=C2\SC(N3CCCCC3)=NC2=O)cc1`: the “hERG current change (%, negative = inhibition) at 10uM” value was found to be 0.193%.
Regarding `COc1ccc2c(Cl)c(C(=O)N/N=C3\CCCC(=O)C3)sc2c1`, the “hERG current change (%, negative = inhibition) at 10uM” value is -9.05%.
Under `CC(CC(=O)N(CCC1=CCCCC1)c1c(N)n(Cc2ccccc2)c(=O)[nH]c1=O)c1ccccc1` (centres unmarked) stands 17.1%; under `CN(C)CCCN(C(=O)c1ccc2c(c1)OCCO2)c1nc2cc3c(cc2s1)OCO3.Cl`, -56%.
The same measure for `COc1ccc(CNC2CCCCC2C)c(OC)c1` (centres unmarked): -56.9%; for `CCOC(=O)C1=C(N)Oc2cc(O)ccc2C1c1cccc([N+](=O)[O-])c1` (centres unmarked): -11.3%; for `CCOC(=O)C(NCCCCl)c1ccccc1` (centres unmarked): 2.53%.
Under `Cc1ccccc1OC(C)C(=O)NC1CCCC1` (centres unmarked) stands -2.63%; under `COCc1[nH]nc2c1C(c1cccc(OC)c1)C(C#N)=C(N)O2` (centres unmarked), -7.26%; under `Cc1ccc(OCC(=O)Nc2ccc(N3CCN(S(C)(=O)=O)CC3)cc2)cc1`, 17.4%.
On to `CN(C)c1cc[n+](CC(=O)Nc2cc(C(F)(F)F)ccc2Cl)cc1.[Cl-]`, for which the “hERG current change (%, negative = inhibition) at 10uM” value is recorded as 7.63%.
The same measure for `CCc1nnc(NS(=O)(=O)c2ccc(N3C(=O)C4CC=C(Cl)CC4C3=O)cc2)s1` (centres unmarked): 4.84%; for `Cc1c(C(=O)Nc2c(C)n(C)n(-c3ccccc3)c2=O)oc2ccc(Cl)cc12`: -51.3%.
The same measure for `COc1ccc(-n2nc(C(=O)N3CCC(C#N)CC3)c3c4ccccc4n(C)c3c2=O)cc1`: -55.5%; for `O=C(c1ccc(N2CCCCC2)c([N+](=O)[O-])c1)N1CCN(S(=O)(=O)c2ccccc2)CC1`: -49.9%; for `O=[N+]([O-])c1cccc(Cl)c1NCCNS(=O)(=O)c1ccccc1`: -15.2%.
The same measure for `CCN1/C(=C/C=C/c2sc3ccccc3[n+]2CC)Sc2ccccc21.[I-]`: -73.8%.
For `COc1ccc(C2=NOC(C)(c3nnc(-c4ccncc4)o3)C2)cc1` (centres unmarked), the “hERG current change (%, negative = inhibition) at 10uM” value was determined as 1.73%.
Under `CCOC(=O)Nc1ccc2nc3n(c(=O)c2c1)CCCCC3` stands 7.45%.
The same measure for `COc1ccc(-c2nnc(SCCC(=O)O)n2C)cc1OC`: -6.37%; for `COc1ccc(NC2(c3ccccc3)OC(=O)c3ccccc32)cc1` (centres unmarked): 1.2%.
On to `O=C(c1ccc(-n2cnnn2)cc1)N1CCOCC1`, for which the “hERG current change (%, negative = inhibition) at 10uM” value was -1.64%.
The same measure for `Cc1cccc(N=CC=C2OC(C)(C)C(C)(C)O2)c1`: 3.43%; for `CCOc1cc(-c2noc(CCC(=O)Nc3cccnc3)n2)ccc1OC`: 10.4%.
Under `O=S(=O)(Nc1nc(-c2ccccc2)cs1)c1cc(Cl)ccc1Cl` stands 18.3%; under `O/N=C\c1ccccc1Oc1ccc(F)cc1`, 12.8%; under `COCCCNC(=O)CCn1c(=O)c2ccccc2n(CC(=O)Nc2ccccc2C)c1=O`, 9.98%.
Under `COc1nnc(-c2ccc(N3CCOCC3)c(NC(=O)c3ccco3)c2)c2ccccc12` stands -70%; under `CCOc1cc(/C=N/NC(=O)Cc2ccc(C(F)(F)F)cc2[N+](=O)[O-])c(Br)cc1OC`, 8.3%; under `CCn1nnnc1NCc1ccc(Cl)cc1`, 9.44%.
For `COc1ccc([N+](=O)[O-])cc1NCc1ccccc1.O=C(O)C(=O)O`, the “hERG current change (%, negative = inhibition) at 10uM” value is reported as 2.96%.
The same measure for `O=S(=O)(c1ccccc1)c1ncc(C(F)(F)F)cc1O`: 9%.
Turning to `O=C(CSc1nnc(-c2ccncc2)s1)Nc1ccccc1`, the “hERG current change (%, negative = inhibition) at 10uM” value was 3.19%.
Under `CCOC(=O)C1CCN(CC(=O)c2c(C)[nH]c3cc(C)ccc23)CC1` stands -60.5%.
On to `Cc1ccc(CN2[C@@H](CC(C)C)COCCS2(=O)=O)cc1`, for which the “hERG current change (%, negative = inhibition) at 10uM” value stood at -2.46%.
Under `Cc1ccccc1OCC(=O)NNC(=O)C1CCN(c2ncnc3sc(C)c(C)c23)CC1` stands -19.3%; under `COc1cc(OC)nc(NC2OC(=O)c3ccccc32)n1` (centres unmarked), 0.248%.
Take `CC(C)(C)NC(=O)C(c1ccncc1)N(CC1CCCO1)C(=O)Cn1nnc(-c2ccc(F)cc2)n1` (centres unmarked): the “hERG current change (%, negative = inhibition) at 10uM” value came to -3.33%.
For the molecule `COc1ccc(S(=O)(=O)N2CCOCC2)cc1NC(=O)CSc1ncnc2ccccc12`, the “hERG current change (%, negative = inhibition) at 10uM” value is -50.4%.
Under `CCOC(=O)C1(CCc2ccccc2)CCN(Cc2csc(C(C)=O)c2)CC1` stands -74.8%.
With `CC12CCC3C(CC=C4CC(O)CCC43C)C1C/C(=C\c1cccc(F)c1)C2=O` (centres unmarked), the “hERG current change (%, negative = inhibition) at 10uM” value is given as 7.89%.
